# Inconclusive results are not listed. Where a call stands in place of a potency, no number is given. Active and inactive are the calls of the source. Unless noted, calls come from the whole dose curve.
# How the values were obtained:
# [1] = qHTS profiling of the MIPE4 collection as inhibitors of Plasmodium falciparum (3D7) proliferation (AID 743344; call rule not given here); conditions: P. falciparum 3D7 in erythrocytes, SYBR Green DNA fluorescence, 72 h; at 28.5 µM unless noted
# How it was run: (§1)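 Parasite DNA was quantified by SYBR Green I fluorescence (ex 485, em 535 nm) after overnight lysis in saponin/Triton buffer at room temperature. Cultures at 0.3% parasitemia and 2.5% hematocrit were first exposed to compound for 72 h at 37 C; signals were normalised to artemisinin (0.29 uM) and vehicle wells.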
# [2] = qHTS profiling of the MIPE4 collection as inhibitors of Plasmodium falciparum (DD2) proliferation (Rep 2) (AID 743346; call rule not given here); conditions: P. falciparum Dd2 in erythrocytes, SYBR Green DNA, 72 h; at 28.5 µM unless noted
# How it was run: as §1
# [3] = qHTS profiling of the MIPE4 collection as inhibitors of Plasmodium falciparum (HB3) proliferation (AID 743347; call rule not given here); conditions: P. falciparum HB3 in erythrocytes, SYBR Green DNA, 72 h; at 28.5 µM unless noted
# How it was run: as §1
# [4] = qHTS for Inhibitors of the Functional Ribonucleoprotein Complex (vRNP) of Lassa (LASV) Arenavirus: LASV Primary Screen - GLuc reporter signal (AID 1347082; calls by dose curve; tested in HEK293 reporter line; note: nearly all actives have a fitted effect of over 60% in size; note: potency is the fitted concentration of half-maximal effect)
# [5] = qHTS for Inhibitors of the Functional Ribonucleoprotein Complex (vRNP) of Lassa (LASV) Arenavirus: Viability assay - alamar blue signal for LASV Primary Screen (AID 1347083; calls by dose curve; tested in HEK293 reporter line; note: nearly all actives have a fitted effect of over 80% in size; note: potency is the fitted concentration of half-maximal effect)
# [6] = qHTS for Inhibitors of the Functional Ribonucleoprotein Complex (vRNP) of Lymphocytic Choriomeningitis Arenaviruses (LCMV): Viability assay - alamar blue signal for LCMV Primary Screen (AID 1347085; calls by dose curve; tested in HEK293 reporter line; note: nearly all actives have a fitted effect of over 80% in size; note: potency is the fitted concentration of half-maximal effect)
# [7] = target: Nucleoprotein (Lymphocytic choriomeningitis virus (strain Armstrong)) (UniProt P09992); test: qHTS for Inhibitors of the Functional Ribonucleoprotein Complex (vRNP) of Lymphocytic Choriomeningitis Arenaviruses (LCMV): LCMV Primary Screen - GLuc reporter signal (AID 1347086); note: nearly all actives have a fitted effect of over 70% in size; note: potency is the fitted concentration of half-maximal effect
# Chain of Nucleoprotein (Lymphocytic choriomeningitis virus (strain Armstrong)) (P09992 whole entry, looked up): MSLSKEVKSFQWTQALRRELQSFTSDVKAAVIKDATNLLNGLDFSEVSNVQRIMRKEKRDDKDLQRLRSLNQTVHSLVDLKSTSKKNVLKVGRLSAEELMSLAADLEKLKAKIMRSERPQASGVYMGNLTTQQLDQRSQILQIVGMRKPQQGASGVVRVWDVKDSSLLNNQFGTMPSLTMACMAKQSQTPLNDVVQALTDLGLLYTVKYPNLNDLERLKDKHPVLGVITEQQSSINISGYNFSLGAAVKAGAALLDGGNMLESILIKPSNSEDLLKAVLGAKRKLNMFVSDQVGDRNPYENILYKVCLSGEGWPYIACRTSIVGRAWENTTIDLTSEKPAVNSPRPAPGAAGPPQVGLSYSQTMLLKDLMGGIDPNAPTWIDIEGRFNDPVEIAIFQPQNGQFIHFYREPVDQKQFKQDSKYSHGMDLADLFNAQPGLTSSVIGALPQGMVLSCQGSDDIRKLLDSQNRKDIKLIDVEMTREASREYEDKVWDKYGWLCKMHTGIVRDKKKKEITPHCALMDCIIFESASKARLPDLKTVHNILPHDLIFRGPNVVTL
# [8] = Validation screen for inhibitors of Lassa infection (AID 463096)
# [9] = Inducers of the Endoplasmic Reticulum Stress Response (ERSR) in human glioma: Validation (AID 504836; active = well fitted curve in the direction sought with a large enough effect; an effect the other way counts as inactive or inconclusive)
# How it was run: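 ERSR induction read as luciferase luminescence (Bright-Glo, 10 min at room temperature) in stably transfected human U87-MG glioma cells exposed to compounds for 16 h, using GRP78 as sensor.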
# [10] = Primary qHTS for Huh7 cytotoxicity: counterscreen for inhibitors of MERS-S pseudotyped particle cell entry (AID 1479147); conditions: outcome: dose series up to 57.1 µM unless noted
# [11] = Primary qHTS for Vero E6 cytotoxicity: counterscreen for inhibitors of SARS-S pseudo-typed particle cell entry (AID 1479150); conditions: outcome: dose series up to 57.1 µM unless noted
# [12] = Cytotoxicity counterscreen for inhibitors of SARS-CoV-2 cell entry (AID 1645845); note: nearly all actives have a fitted effect of over 50% in size
# How it was run: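 ATP-content luminescence (ATPLite 1step, 15 min RT) read after 48 h compound exposure of Expi293F cells stably expressing human ACE2; normalized to cells-only wells and media-only wells.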
# [13] = target: Cytochrome P450 3A4 (Homo sapiens) (UniProt P08684); test: qHTS Assay for Inhibitors and Substrates of Cytochrome P450 3A4 (AID 884; active = well fitted curve in the direction sought with a large enough effect; an effect the other way counts as inactive or inconclusive; note: potency is the fitted concentration of half-maximal effect; nearly all actives have a fitted effect of over 50% in size)
# Chain of Cytochrome P450 3A4 (Homo sapiens) (P08684 whole entry, looked up): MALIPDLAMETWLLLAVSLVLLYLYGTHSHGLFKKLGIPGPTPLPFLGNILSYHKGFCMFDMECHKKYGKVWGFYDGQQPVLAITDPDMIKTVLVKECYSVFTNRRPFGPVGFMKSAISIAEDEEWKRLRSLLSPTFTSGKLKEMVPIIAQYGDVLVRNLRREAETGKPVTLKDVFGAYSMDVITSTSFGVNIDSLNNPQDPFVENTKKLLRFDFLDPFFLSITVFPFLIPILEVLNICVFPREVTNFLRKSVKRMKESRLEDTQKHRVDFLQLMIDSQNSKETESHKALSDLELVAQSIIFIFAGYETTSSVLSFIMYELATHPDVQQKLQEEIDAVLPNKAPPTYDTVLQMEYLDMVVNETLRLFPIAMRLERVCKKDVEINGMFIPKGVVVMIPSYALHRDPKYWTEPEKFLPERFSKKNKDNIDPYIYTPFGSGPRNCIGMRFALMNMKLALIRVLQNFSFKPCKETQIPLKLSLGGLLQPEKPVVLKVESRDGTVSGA
# How it was run: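 Luminescent readout of luciferin produced by CYP3A4 (20 nM) dealkylation of Luciferin-PPXE, 25 uM (its KM). NADPH-driven reaction ran 60 min at RT after 10 min compound preincubation; data scaled to 57 uM ketoconazole as 100% inhibition.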
# [14] = target: Cytochrome P450 3A4 (Homo sapiens) (UniProt P08684); test: qHTS Assay for Activators of Cytochrome P450 3A4 (AID 885; active = well fitted curve in the direction sought with a large enough effect; an effect the other way counts as inactive or inconclusive; note: nearly all actives have a fitted effect of over 65% in size)
# How it was run: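 Human CYP3A4 dealkylates Luciferin-PPXE to luciferin, which luciferase detection converts to light. Substrate was at its KM (25uM), buffer 200mM KPO4, reaction 60 min at RT.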
# [15] = target: Cytochrome P450 2C19 (Homo sapiens) (UniProt P33261); test: qHTS Assay for Inhibitors and Substrates of Cytochrome P450 2C19 (AID 899; active = well fitted curve in the direction sought with a large enough effect; an effect the other way counts as inactive or inconclusive; note: potency is the fitted concentration of half-maximal effect; nearly all actives have a fitted effect of over 60% in size)
# Chain of Cytochrome P450 2C19 (Homo sapiens) (P33261 whole entry, looked up): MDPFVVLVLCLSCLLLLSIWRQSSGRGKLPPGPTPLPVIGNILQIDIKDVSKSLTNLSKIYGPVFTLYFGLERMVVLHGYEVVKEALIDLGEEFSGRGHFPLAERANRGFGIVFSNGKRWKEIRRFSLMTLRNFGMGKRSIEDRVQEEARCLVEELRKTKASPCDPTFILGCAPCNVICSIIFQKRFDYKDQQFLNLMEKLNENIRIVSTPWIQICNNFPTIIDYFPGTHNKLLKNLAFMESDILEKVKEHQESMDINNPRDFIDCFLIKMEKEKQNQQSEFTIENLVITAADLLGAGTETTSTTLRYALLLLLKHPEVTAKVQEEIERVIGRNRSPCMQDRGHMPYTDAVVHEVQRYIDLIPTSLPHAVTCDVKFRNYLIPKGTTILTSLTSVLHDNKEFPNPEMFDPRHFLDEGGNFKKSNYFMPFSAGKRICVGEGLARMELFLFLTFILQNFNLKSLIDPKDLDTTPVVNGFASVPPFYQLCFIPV
# How it was run: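 Reactions contain 5nM enzyme, 10uM Luciferin-H EGE (KM) and 50mM KPO4; compound preincubates 10 min at 37C, NADPH regeneration starts turnover for 60 min. Luminescence after detection reagent gives activity.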
# [16] = target: Alpha-galactosidase (Coffea arabica) (UniProt Q42656); test: Counterscreen for Glucocerebrosidase Inhibitors: qHTS Assay for Coffee Bean alpha-Galactosidase at pH 5.9 (AID 998; active = well fitted curve in the direction sought with a large enough effect; an effect the other way counts as inactive or inconclusive)
# Chain of Alpha-galactosidase (Coffea arabica) (Q42656 whole entry, looked up): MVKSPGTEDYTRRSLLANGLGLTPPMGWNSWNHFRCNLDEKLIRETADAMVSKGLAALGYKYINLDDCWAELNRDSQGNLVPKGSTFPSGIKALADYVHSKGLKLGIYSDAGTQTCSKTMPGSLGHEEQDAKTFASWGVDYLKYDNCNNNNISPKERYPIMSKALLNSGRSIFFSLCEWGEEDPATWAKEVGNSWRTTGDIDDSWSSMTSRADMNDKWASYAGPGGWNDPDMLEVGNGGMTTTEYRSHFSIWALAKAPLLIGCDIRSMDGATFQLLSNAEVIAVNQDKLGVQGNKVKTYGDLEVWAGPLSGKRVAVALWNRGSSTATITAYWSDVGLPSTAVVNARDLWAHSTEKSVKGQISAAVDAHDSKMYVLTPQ
# How it was run: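 Fluorogenic 4-MU substrate hydrolysis, 80 uM substrate and 2 nM coffee bean alpha-galactosidase, pH 5.9 citrate buffer, 20 min at room temperature, then NaOH/glycine stop. Titration 0.7 nM–77 uM, normalized to no-enzyme and enzyme controls, AC50 via Hill equation.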
# [17] = qHTS profiling of the MIPE4 collection as inhibitors of Plasmodium falciparum (DD2) proliferation (AID 743345; call rule not given here); conditions: P. falciparum Dd2 in erythrocytes, SYBR Green DNA, 72 h; at 28.5 µM unless noted
# How it was run: as §1
# [18] = Primary qHTS to identify inhibitors of SARS-CoV-2 cell entry (AID 1645846); conditions: activity change, negative = inhibition: at 57.1 µM (top of the series) unless noted; note: nearly all actives have a fitted effect of over 45% in size; note: potency is the fitted concentration of half-maximal effect
# How it was run: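 Luminescence readout (Bright-Glo luciferase) 48 h after pseudoparticle addition. HEK293-ACE2 cells, 1500/well; compound pre-incubation 1 h; Normalized to spike PP and bald PP.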
# [19] = target: Alpha-galactosidase (Coffea arabica) (UniProt Q42656); test: Counterscreen for Glucocerebrosidase Inhibitors: qHTS Assay for Coffee Bean alpha-Galactosidase at pH 4.5 (AID 957; active = well fitted curve in the direction sought with a large enough effect; an effect the other way counts as inactive or inconclusive)
# How it was run: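 Fluorogenic read-out: 4-methylumbelliferone at Ex 365/Em 440 nm after NaOH/glycine stop (pH 10). Enzyme 2 nM, 4-MU-alpha-galactoside 80 uM, citrate buffer pH 4.5, 20 min RT; normalized to no-enzyme and enzyme controls.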
# [20] = Confirmatory qHTS to identify inhibitors of SARS-CoV-2 cell entry (AID 1645844); note: potency is the fitted concentration of half-maximal effect; nearly all actives have a fitted effect of over 45% in size
# How it was run: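 Luminescence entry read-out after 48 h: spike-pseudotyped MLV particles (Wuhan-Hu-1, 19-aa C-terminal truncation) added to compound-pretreated (1 h) HEK293-ACE2 cells; Data were normalised to bald PP and spike PP wells.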
# [21] = VSVG counterscreen qHTS to identify inhibitors of SARS-CoV-2 cell entry (AID 1645847); note: potency is the fitted concentration of half-maximal effect; nearly all actives have a fitted effect of over 65% in size
# How it was run: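 HEK293-ACE2 cells (Expi293F stably expressing human ACE2) were pretreated with compound for 1 h at 37 °C, then infected with MLV-based VSV-G pseudotyped particles for 48 h. Luciferase luminescence was normalized to VSV-G PP and bald PP wells.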
smiles,measurement,setting,value
CC(=O)N[C@H]1[C@@H]([C@H](O)[C@H](O)CO)OC(C(=O)O)=C[C@@H]1N=C(N)N,"parasite growth, % of DMSO control",[1],96.2%
same,"parasite growth, % of control (lower = inhibition)",[2],142%
same,"growth, % of control",[3],100%
same,Potency,[4],inactive
same,Potency,[5],inactive
same,Potency,[6],inactive
same,Potency,[7],inactive
CN(C)CCCC1(c2ccc(F)cc2)OCc2cc(C#N)ccc21 (stereo unspecified),Potency,[8],inactive
same,outcome,[9],inactive
same,Potency,[4],inactive
same,Potency,[5],inactive
same,Potency,[6],inactive
same,outcome,[10],inactive
same,outcome,[11],inactive
same,Potency,[12],inactive
Nc1nc(OCc2ccccc2)c2[nH]cnc2n1,Potency,[13],7.94 µM (active)
same,Potency,[14],inactive
same,Potency,[15],6.31 µM (active)
same,outcome,[16],inactive
same,Potency,[8],inactive
same,"parasite growth, % of DMSO control",[1],83.5%
same,"parasite growth remaining, % of DMSO control (lower = more inhibition)",[17],103%
same,"parasite growth, % of control (lower = inhibition)",[2],72.1%
same,"growth, % of control",[3],44%
same,Potency,[4],inactive
same,Potency,[5],inactive
same,Potency,[6],17.2 µM (active)
same,Potency,[12],inactive
same,Potency,[18],inactive
CCOC(=O)C1=C(C)NC2=C(C(=O)CC(C)(C)C2)C1c1ccc(-c2ccccc2)cc1 (stereo unspecified),Potency,[4],inactive
same,Potency,[5],inactive
same,Potency,[6],inactive
same,Potency,[12],inactive
N#C/C(=C\c1ccc(O)c(O)c1)C(=O)NCCc1ccccc1,outcome,[19],inactive
same,outcome,[16],inactive
same,Potency,[4],inactive
same,Potency,[5],inactive
same,Potency,[6],inactive
same,Potency,[7],inactive
CCCCOc1c(C(=O)c2c(F)cc(C)cc2F)cnc2n[nH]cc12,Potency,[4],5.44 µM (active)
same,Potency,[5],2.17 µM (active)
same,Potency,[6],7.69 µM (active)
same,Potency,[20],1.52 µM (active)
same,Potency,[12],inactive
same,Potency,[18],1.12 µM (active)
same,Potency,[21],1.52 µM (active)
C=CCNc1c(O)cc2c(O)c1C[C@@H](C)C[C@H](OC)[C@@H](O)[C@@H](C)C=C(C)[C@H](OC(N)=O)[C@@H](OC)C=CC=C(C)C(=O)N2,Potency,[4],10.9 µM (active)
same,Potency,[5],4.85 µM (active)
same,Potency,[7],4.85 µM (active)
NC(=O)c1c[nH]c2ccccc12,Potency,[4],inactive
same,Potency,[5],inactive
same,Potency,[7],inactive
COc1ccc(CCC(=O)c2c(O)cc(O[C@@H]3O[C@H](CO)[C@@H](O)[C@H](O)[C@@H]3O[C@@H]3O[C@@H](C)[C@H](O)[C@@H](O)[C@@H]3O)cc2O)cc1O,Potency,[4],7.69 µM (active)
same,Potency,[5],5.44 µM (active)
same,Potency,[7],6.11 µM (active)
CCCCC/C=C\C\C=C/C=C/C=C/[C@@H](O)[C@@H](O)CCCC(=O)O,"activity change, negative = inhibition",[4],-2.59% [at 0.757 µM] (inactive)
same,"activity change, negative = reduced viability",[5],14.4% [at 0.757 µM] (inactive)
same,"activity change, negative = inhibition",[7],-32.8% [at 0.757 µM] (inactive)
CN(C)Cc1cccc(N=C(c2ccccc2)c2c(O)[nH]c3cc(C(=O)N(C)C)ccc23)c1,Potency,[4],inactive
same,Potency,[5],13.7 µM (active)
same,Potency,[7],inactive
COc1cc2c(cc1-c1c(C)noc1C)ncc1[nH]c(=O)n([C@H](C)c3ccccn3)c12,Potency,[4],13.7 µM (active)
same,Potency,[5],17.2 µM (active)
same,Potency,[7],9.68 µM (active)
same,Potency,[12],inactive
same,"activity change, negative = inhibition",[18],-29%

# Reference: PubChem BioAssay (NCATS)
